The text below walks through data of publication PMC13541613, “GHT-SELEX demonstrates unexpectedly high intrinsic sequence specificity and complex DNA binding of many human transcription factors”.

One assay addresses ZNF721 full-length (Homo sapiens, UniProt Q8TF20-2 1-923). In words: HT-SELEX; 20 mM HEPES pH 7, 140 mM KCl, 5 mM NaCl, 1 mM K2HPO4, 2 mM MgSO4, 100 uM EGTA, ZnSO4, 0.1% Tween20; room temperature, 1 h; high values mean tight binding. The note with it: protein: ivt; tags: eGFP (N-terminal); dsDNA, one strand shown. The gist of the method:
(§1)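 In HEPES/KCl low-stringency buffer with Tween20, a bead-immobilised tagged transcription factor (full-length or DNA-binding-domain fragment, from HEK293 lysate or cell-free extract) was incubated with a randomized 40-base DNA library for 1 h at room temperature. DNA retained after washing was heat-eluted, amplified by PCR over successive cycles and Illumina-sequenced, giving ~3 million 60 bp reads per sample. The reported binding signal, a relative k-mer count in those selected reads, rises with tighter binding.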

The target of the next assay is ZNF721 DBD2 (Homo sapiens, UniProt Q8TF20-2 395-923). Described as above. The note with it: protein: ivt; tags: eGFP (N-terminal); dsDNA, one strand shown. The gist of the method: as §1
Chain of ZNF721 DBD2 (Q8TF20 383-911): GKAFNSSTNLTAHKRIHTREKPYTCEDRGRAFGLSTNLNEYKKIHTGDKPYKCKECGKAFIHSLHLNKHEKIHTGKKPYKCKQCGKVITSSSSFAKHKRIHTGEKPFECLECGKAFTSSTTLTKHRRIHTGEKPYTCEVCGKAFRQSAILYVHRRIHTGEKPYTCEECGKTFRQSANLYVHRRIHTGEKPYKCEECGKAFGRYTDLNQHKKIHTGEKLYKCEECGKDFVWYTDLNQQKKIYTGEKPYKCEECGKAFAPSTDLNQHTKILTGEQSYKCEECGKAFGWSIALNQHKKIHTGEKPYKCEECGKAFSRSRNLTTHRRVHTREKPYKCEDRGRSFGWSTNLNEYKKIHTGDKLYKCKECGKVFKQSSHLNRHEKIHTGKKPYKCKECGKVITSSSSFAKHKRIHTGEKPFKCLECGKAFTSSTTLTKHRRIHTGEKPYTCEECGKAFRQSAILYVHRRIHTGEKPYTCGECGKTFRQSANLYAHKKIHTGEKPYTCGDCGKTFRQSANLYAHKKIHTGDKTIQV

Chain of ZNF721 full-length (Q8TF20 other isoform, or with tags, fused parts or gaps): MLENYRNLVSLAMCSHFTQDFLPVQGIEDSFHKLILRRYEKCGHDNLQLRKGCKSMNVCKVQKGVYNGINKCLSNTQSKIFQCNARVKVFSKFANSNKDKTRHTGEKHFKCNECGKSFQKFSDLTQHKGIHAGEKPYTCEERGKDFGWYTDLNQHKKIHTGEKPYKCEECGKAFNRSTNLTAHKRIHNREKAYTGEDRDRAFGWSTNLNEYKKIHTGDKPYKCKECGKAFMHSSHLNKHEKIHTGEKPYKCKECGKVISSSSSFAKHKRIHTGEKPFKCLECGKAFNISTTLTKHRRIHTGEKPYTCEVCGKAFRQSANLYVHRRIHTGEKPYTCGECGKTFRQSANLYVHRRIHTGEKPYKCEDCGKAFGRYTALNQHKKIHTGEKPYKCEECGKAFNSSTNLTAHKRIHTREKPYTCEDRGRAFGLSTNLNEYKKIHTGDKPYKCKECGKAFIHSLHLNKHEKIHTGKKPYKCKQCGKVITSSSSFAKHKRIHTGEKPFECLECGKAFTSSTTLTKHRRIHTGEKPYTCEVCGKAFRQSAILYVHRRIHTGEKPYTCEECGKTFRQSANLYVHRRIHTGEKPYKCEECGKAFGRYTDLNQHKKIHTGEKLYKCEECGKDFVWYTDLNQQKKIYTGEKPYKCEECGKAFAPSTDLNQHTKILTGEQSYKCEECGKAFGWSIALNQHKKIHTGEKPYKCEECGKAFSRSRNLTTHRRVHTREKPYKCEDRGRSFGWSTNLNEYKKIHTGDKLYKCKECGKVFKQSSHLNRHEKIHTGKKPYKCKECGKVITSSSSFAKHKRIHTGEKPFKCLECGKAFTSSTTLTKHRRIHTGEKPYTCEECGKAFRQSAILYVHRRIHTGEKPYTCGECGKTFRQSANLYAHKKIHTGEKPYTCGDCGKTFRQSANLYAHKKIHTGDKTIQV

Regarding AAAAGAACAG, the binding signal stood at 0.113 relative 10-mer count in the assay with ZNF721 full-length and 0.0777 relative 10-mer count in the assay with ZNF721 DBD2.
The matching figures for ACGCTGTTTC: 0.13 relative 10-mer count and 0.199 relative 10-mer count.
On to CTGTTTTTTA, for which the binding signal with ZNF721 full-length amounted to 0.204 relative 10-mer count; with ZNF721 DBD2 it was 0.282 relative 10-mer count.
On the same counts, the results for CACTGTTTTC are 0.15 relative 10-mer count and 0.248 relative 10-mer count.
In the case of CAGAGTACCC, the binding signal with ZNF721 full-length came to 0.125 relative 10-mer count; with ZNF721 DBD2, 0.18 relative 10-mer count.
On the same counts, the results for AAACAGCATC are 0.208 relative 10-mer count and 0.21 relative 10-mer count.
The matching figures for CACAAAACAG: 0.147 relative 10-mer count and 0.156 relative 10-mer count.
In the case of CAAAGCAGCA, the values for the binding signal with ZNF721 full-length and with ZNF721 DBD2 were 0.112 relative 10-mer count and 0.132 relative 10-mer count, respectively.
On the same counts, the results for AACACTGCTT are 0.388 relative 10-mer count and 0.495 relative 10-mer count.
Take AAACAGTGTA: the values for the binding signal in the assay with ZNF721 full-length and with ZNF721 DBD2 were 0.179 relative 10-mer count and 0.225 relative 10-mer count, respectively.
On the same counts, the results for AAGCAGTGTA are 0.142 relative 10-mer count and 0.18 relative 10-mer count.
As for ACACTGCTTG, the binding signal with ZNF721 full-length came to 0.107 relative 10-mer count; in the assay with ZNF721 DBD2, 0.138 relative 10-mer count.
On the same counts, the results for CAAAGCAGCG are 0.114 relative 10-mer count and 0.158 relative 10-mer count.
Take AAACAGGGTA: the figures for the binding signal in the assay with ZNF721 full-length and in the assay with ZNF721 DBD2 were 0.175 relative 10-mer count and 0.22 relative 10-mer count, respectively.
In the case of AAACAGCAGC, the binding signal stood at 0.122 relative 10-mer count with ZNF721 full-length and 0.135 relative 10-mer count in the assay with ZNF721 DBD2.
Turning to AAAAACAGCG, the binding signal in the assay with ZNF721 full-length is 0.589 relative 10-mer count; with ZNF721 DBD2, 0.668 relative 10-mer count.
Regarding GCTGTTTTTA, the binding signal with ZNF721 full-length came out at 0.135 relative 10-mer count; with ZNF721 DBD2, 0.204 relative 10-mer count.
On the same counts, the results for AAACAGCATT are 0.17 relative 10-mer count and 0.254 relative 10-mer count.
Take AAAAAACAGA: the binding signal was found to be 0.261 relative 10-mer count in the assay with ZNF721 full-length and 0.219 relative 10-mer count with ZNF721 DBD2.
Regarding ATAAAAACAG, the binding signal came out at 0.11 relative 10-mer count in the assay with ZNF721 full-length and 0.148 relative 10-mer count with ZNF721 DBD2.
On the same counts, the results for GAGACACTGC are 0.113 relative 10-mer count and 0.128 relative 10-mer count.
AAACAGCGTT: the binding signal with ZNF721 full-length was 0.388 relative 10-mer count; in the assay with ZNF721 DBD2, 0.648 relative 10-mer count.
On the same counts, the results for AACAGCATAC are 0.51 relative 10-mer count and 0.709 relative 10-mer count.
As to ACAAAAACAG, the binding signal in the assay with ZNF721 full-length is 0.13 relative 10-mer count; with ZNF721 DBD2, 0.173 relative 10-mer count.
The matching figures for ACAGCATACC: 0.516 relative 10-mer count and 0.692 relative 10-mer count.
On the same counts, the results for AAAAACAGCA are 0.778 relative 10-mer count and 0.785 relative 10-mer count.
The matching figures for CAGTGTTTCC: 0.252 relative 10-mer count and 0.641 relative 10-mer count.
Turning to AAAACAGCGC, the binding signal with ZNF721 full-length is 0.17 relative 10-mer count; in the assay with ZNF721 DBD2, 0.225 relative 10-mer count.
As for AAACAGCACT, the binding signal with ZNF721 full-length was 0.14 relative 10-mer count; in the assay with ZNF721 DBD2, 0.201 relative 10-mer count.
The matching figures for AAAAAACAGG: 0.278 relative 10-mer count and 0.289 relative 10-mer count.
With CAGCATGACC, the binding signal with ZNF721 full-length was 0.229 relative 10-mer count; in the assay with ZNF721 DBD2, 0.437 relative 10-mer count.
With CCCTGTTTTC, the binding signal in the assay with ZNF721 full-length is 0.162 relative 10-mer count; with ZNF721 DBD2, 0.186 relative 10-mer count.
With GCAACACTGC, the figures for the binding signal with ZNF721 full-length and with ZNF721 DBD2 were 0.135 relative 10-mer count and 0.238 relative 10-mer count, respectively.
The matching figures for AAAAGCAGCG: 0.276 relative 10-mer count and 0.326 relative 10-mer count.
Take CAGGGTTTCC: the binding signal amounted to 0.162 relative 10-mer count in the assay with ZNF721 full-length and 0.368 relative 10-mer count in the assay with ZNF721 DBD2.
The matching figures for ACAGCATGAC: 0.209 relative 10-mer count and 0.295 relative 10-mer count.
For the sequence CAGTGTATCC, the binding signal with ZNF721 full-length turned out to be 0.208 relative 10-mer count; in the assay with ZNF721 DBD2 it was 0.401 relative 10-mer count.
The matching figures for AAAAACAGGG: 0.283 relative 10-mer count and 0.337 relative 10-mer count.
On to ACAAAACAGT, for which the binding signal was 0.115 relative 10-mer count with ZNF721 full-length and 0.123 relative 10-mer count in the assay with ZNF721 DBD2.
For CCGAAAACAG, the figures for the binding signal with ZNF721 full-length and in the assay with ZNF721 DBD2 were 0.111 relative 10-mer count and 0.217 relative 10-mer count, respectively.
